The source of these data is PubChem BioAssay (NCATS).

Inconclusive results are not listed. The source made the active and inactive calls. The call rests on the fitted dose curve; in most records, active means well fitted inhibition curve with a large enough effect; inconclusive means small, poorly fitted or top-dose-only effect; inactive means flat fitted curve, though single readings scatter.

Holding throughout (assay): qHTS profiling for inhibitors of Plasmodium falciparum proliferation (AID 504749); further: nearly all actives have a fitted effect of over 60% in size
Common to all, as to details: P. falciparum in erythrocytes, SYBR Green DNA, 72 h; series mostly up to 28.7 µM
For orientation: Quantitative high-throughput screening tests each substance at several concentrations.

Experiment [1] concerns CP260. In a few lines: (§1)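 SYBR Green fluorescence of parasite DNA, read after lysis and overnight dark incubation, measured growth over 72 h in erythrocyte culture at 0.3% parasitemia and 2.5% hematocrit. Data normalised to DMSO and 0.29 uM artemisinin, with plate-drift correction.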
For experiment [2], the system named is CP262. In a few lines: as §1
In experiment [3] the test system is CP265. In a few lines:
as §1

Experiment [4] deals with CP266. In a few lines:
as §1

The test system of experiment [5] is CP268. In a few lines: as §1
Experiment [6] relates to CP269. Summed up: as §1
The subject of experiment [7] is CP286. In a few lines:
as §1

The test system of experiment [8] is CP291. In a few lines: as §1
In experiment [9] the test system is CP297. In a few lines: as §1
Experiment [10] relates to CP305. Summed up: as §1
The subject of experiment [11] is CP315. In a few lines:
as §1

The test system of experiment [12] is CP325. Summed up: as §1
For experiment [13], the system named is CP329. In a few lines: as §1
In experiment [14] the test system is CP335. Summed up:
as §1

Experiment [15] has as its system DFO2036. In a few lines:
as §1

Experiment [16] concerns DIV14. Summed up: as §1
The test system of experiment [17] is DIV30. In a few lines: as §1
Experiment [18] deals with Dd2. Summed up: as §1
Experiment [19] concerns ECU. Summed up:
as §1

Experiment [20] has as its system DIV17. Summed up:
as §1
Potency means the concentration at half of the fitted maximal effect.

For the compound `CCC1(c2ccccc2)C(=O)NC(=O)N(C(=O)c2ccccc2)C1=O` (stereo not drawn), the Potency entry in experiment [1], in experiment [2], in [3], in experiment [4], in experiment [5] and in experiment [6] was “inactive” each time. Besides, the Potency result in experiment [7], in experiment [8], in experiment [9], in [10], in experiment [11] and in [12] was “inactive” each time. Moreover, the Potency entry in experiment [13], in experiment [14], in experiment [15], in experiment [16], in experiment [17] and in experiment [18] was “inactive” throughout. Besides, the Potency entry in experiment [19] is “inactive”.
As to `O=[N+]([O-])c1ccccc1`, the Potency entry in experiment [1], in [2], in experiment [3], in [4], in [5] and in [6] was “inactive” each time. The Potency entry in experiment [7], in experiment [8], in experiment [9], in [10], in [11] and in experiment [12] was “inactive” throughout. In addition, the Potency entry in experiment [13], in experiment [15], in experiment [16], in experiment [20], in [17] and in experiment [18] was “inactive” each time. Further, the Potency result in [19] was “inactive”.
Regarding `Cc1sc2ccccc2c1CC1=NCCN1`, the Potency entry in experiment [1], in experiment [2], in [3], in experiment [4], in experiment [5] and in experiment [6] was “inactive” in each case. In addition, the Potency entry in experiment [8], in experiment [10], in experiment [11], in [12], in experiment [13] and in [14] was “inactive” each time. In addition, the Potency entry in [15], in [17], in [18] and in [19] was “inactive” throughout.
On to `O=C1CC[C@@]2(O)C3Cc4ccc(O)c5c4C2(CCN3CC2CC2)[C@H]1O5` (stereo partly drawn), for which the Potency result in [1], in experiment [2], in experiment [3], in experiment [4], in experiment [5] and in experiment [6] was “inactive” each time. The Potency result in experiment [7], in experiment [8], in experiment [9], in [10], in experiment [11] and in experiment [12] was “inactive” throughout. Moreover, the Potency entry in experiment [13], in experiment [15], in experiment [16], in [20], in experiment [17] and in experiment [18] was “inactive” in each case. Also, the Potency result in experiment [19] was “inactive”.
Turning to `C=CCN1CC[C@]23c4c5ccc(O)c4O[C@H]2[C@@H](O)C=C[C@H]3[C@H]1C5`, the Potency entry in [1], in [2], in [3], in experiment [5], in experiment [6] and in experiment [7] was “inactive” in each case. Moreover, the Potency result in experiment [8], in experiment [9], in [10], in experiment [11], in experiment [12] and in experiment [13] was “inactive” each time. Besides, the Potency result in [14], in [15], in experiment [16], in experiment [20], in experiment [17] and in experiment [18] was “inactive” each time. Besides, in [19], the Potency entry was “inactive”.
With `[O]=[Cr](=[O])([OH])[O][Cr](=[O])(=[O])[OH]`, the Potency in experiment [1] was 11200 nM (active). Moreover, the Potency result in experiment [2], in [3], in experiment [4], in experiment [5], in [6] and in experiment [7] was “inactive” in each case. The Potency entry in experiment [8], in experiment [9], in [10], in [11], in [12] and in experiment [13] was “inactive” in each case. For the same compound, the Potency result in experiment [14], in [15], in experiment [16], in experiment [20], in [17] and in experiment [18] was “inactive” in each case. Moreover, in experiment [19], the Potency result is “inactive”.
In the case of `OC(c1ccccc1)(c1ccccc1)C1CN2CCC1CC2` (stereo not drawn), the Potency entry in experiment [2], in experiment [3], in [5], in experiment [6], in [7] and in experiment [8] was “inactive” in each case. The Potency entry in experiment [10], in experiment [11], in experiment [12], in experiment [13] and in [15] was “inactive” each time. Further, in experiment [20], the Potency is 3790 nM (active).
For the compound `C/C(=C\c1csc(C)n1)[C@@H]1C[C@@H]2O[C@]2(C)CCC[C@H](C)[C@H](O)[C@@H](C)C(=O)C(C)(C)[C@@H](O)CC(=O)O1`, the Potency is 2.2 nM (active) in [1]; 4 nM (active) in experiment [3]; 3.8 nM (active) in experiment [6]; 1.8 nM (active) in experiment [7]; 2.1 nM (active) in experiment [8]; 4.3 nM (active) in [9]. Further, the Potency is 2.4 nM (active) in experiment [11]; 2.7 nM (active) in [12]; 3.4 nM (active) in experiment [13]; 1.2 nM (active) in experiment [14]; 3.2 nM (active) in experiment [15]; 3.4 nM (active) in experiment [16]. Further, the Potency in experiment [20] is 3.4 nM (active); in [17] it was 4.8 nM (active); in experiment [18], 1.3 nM (active); in experiment [19], 4.5 nM (active).
On to `O=C(CS(=O)C(c1ccccc1)c1ccccc1)NO` (stereo not drawn), for which the Potency entry in [2], in [3], in experiment [4], in experiment [5], in [6] and in [7] was “inactive” in each case. Also, the Potency entry in experiment [8], in [9], in [10], in [11], in experiment [12] and in experiment [13] was “inactive” each time. Further, the Potency result in experiment [14], in [15], in experiment [16], in experiment [20], in [17] and in experiment [18] was “inactive” each time. For the same compound, the Potency entry in experiment [19] is “inactive”.
As to `COc1ccc2c(c1OC)C(=O)OC2C1c2cc3c(cc2CCN1C)OCO3` (stereo not drawn), the Potency entry in [1], in [3], in [7], in [15], in experiment [18] and in experiment [19] was “inactive” in each case.
For `S=C(S)N1CCNCC1`, the Potency result in experiment [2], in experiment [3], in [4], in experiment [5], in experiment [6] and in experiment [7] was “inactive” in each case. Further, the Potency result in [8], in experiment [9], in experiment [10], in experiment [11], in experiment [12] and in experiment [13] was “inactive” each time. In addition, the Potency result in experiment [14], in [15], in experiment [16], in [20], in experiment [17] and in [18] was “inactive” in each case. For the same compound, in experiment [19], the Potency result was “inactive”.
Regarding `C[C@H]1CCC[C@H](O)CCCCCc2cc(O)cc(O)c2C(=O)O1`, the Potency result in experiment [2], in experiment [3], in experiment [4], in [5], in experiment [6] and in experiment [7] was “inactive” throughout. Moreover, the Potency result in experiment [8], in experiment [10], in [11], in experiment [12], in experiment [13] and in experiment [14] was “inactive” each time. The Potency result in experiment [15], in [17] and in experiment [18] was “inactive” in each case.
For the compound `C[N+]1(C)CCCCC1COC(=O)C(O)(c1ccccc1)c1ccccc1` (stereo not drawn), the Potency result in [2], in [3], in experiment [4], in experiment [5], in experiment [6] and in experiment [7] was “inactive” in each case. Also, the Potency result in experiment [8], in [9], in experiment [10], in experiment [11], in [12] and in experiment [13] was “inactive” each time. Besides, the Potency result in experiment [14], in experiment [15], in experiment [16], in [20], in [17] and in experiment [18] was “inactive” each time. The Potency result in experiment [19] is “inactive”.
